High-throughput results as filed in PubChem BioAssay.
Only a selection was taken, and hits are over-represented in it overall.
PD-1 reversal: activators reversing PD-1 mediated T-cell inhibition, primary screen, luminescence, primary human CD4 T cells, PD-L1 beads. CellTiter-Glo 96 h. activation, % (test concentration not listed). 29,000 tested, under 10 active. AID 2316, 2010; call rule not given here;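 further: 0% = median vehicle wells and 100% = positive control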
NOMO-1 viab: NOMO-1 AML cell viability reduction, primary screen, STK33 inhibitor project, CellTiter-Glo luminescence | AID 2330, 2010 | 37,000 tested, 7.5% active | inhibition, % (test concentration not listed) | NOMO-1 AML viability, 72 h; in the data active means inhibition above about 80%
STK33 kin inh: STK33 kinase inhibitors, primary screen, biochemical, luminescence, ADP-Glo, MBP substrate; Serine/threonine-protein kinase 33 (Homo sapiens), Q9BYT3; 27,000 tested, 0.44% active; inhibition, % at 12.5 µM; in the data active means inhibition above about 20%
Target sequence (Q9BYT3 whole entry, looked up): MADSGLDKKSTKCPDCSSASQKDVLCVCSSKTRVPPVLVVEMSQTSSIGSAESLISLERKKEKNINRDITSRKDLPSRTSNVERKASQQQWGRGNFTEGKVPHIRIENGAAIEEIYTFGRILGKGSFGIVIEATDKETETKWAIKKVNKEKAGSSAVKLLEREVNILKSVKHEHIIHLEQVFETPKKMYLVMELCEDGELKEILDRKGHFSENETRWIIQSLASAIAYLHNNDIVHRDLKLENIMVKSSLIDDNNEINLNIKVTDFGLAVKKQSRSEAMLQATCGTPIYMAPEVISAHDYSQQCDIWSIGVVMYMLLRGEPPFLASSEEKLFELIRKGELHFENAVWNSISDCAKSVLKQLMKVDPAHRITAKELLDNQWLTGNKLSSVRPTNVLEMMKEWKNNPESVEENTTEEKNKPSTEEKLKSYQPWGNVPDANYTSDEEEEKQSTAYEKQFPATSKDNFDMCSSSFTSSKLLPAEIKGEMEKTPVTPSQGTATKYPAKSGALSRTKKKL
Active calls of the source: *; x = no result given.

SMILES	PD-1 reversal	NOMO-1 viab	STK33 kin inh
C[C@H]1O[C@@H](O[C@H]2CC[C@]3(CO)C4CC[C@]5(C)[C@@H](C6=CC(=O)OC6)CC[C@]5(O)C4CC[C@H]3C2)[C@H](O)[C@H](O)[C@@H]1O (some centres undefined)	x	x	-2
C[C@@H]1O[C@@H](O[C@H]2C[C@@H](O)[C@]3(CO)C4C(CC[C@]3(O)C2)[C@@]2(O)CC[C@H](C3=CC(=O)OC3)[C@@]2(C)C[C@H]4O)[C@H](O)[C@H](O)[C@H]1O (some centres undefined)	x	107*	-1
CC[C@@H](CO)NC(=O)[C@@H]1C=C2c3cccc4c3c(cn4C)C[C@H]2N(C)C1	2	-9	-1
CC(=O)NC1C(OC2OC(CC(O)C3OC(n4ccc(=O)[nH]c4=O)C(O)C3O)C(O)C(O)C2NC(=O)/C=C/CCCCCCCCCC(C)C)OC(CO)C(O)C1O (centres undefined)	-4	108*	-17
CCC1CC2CC3(C(=O)OC)c4[nH]c5ccc(OC)cc5c4CCN(C2=O)C13 (centres undefined)	5	31	-3
COC1CC(OC2CCC3(C)C(CCC4(O)C3CC(OC(=O)c3ccccc3)C3(C)C(O)(C(C)=O)CCC43O)C2)OC(C)C1OC1CC(OC)C(OC2OC(C)C(O)C(OC)C2O)C(C)O1 (centres undefined)	2	32	-2
N#CC(O[C@@H]1O[C@H](CO)[C@@H](O)[C@H](O)[C@H]1O)c1ccccc1 (some centres undefined)	1	-15	-1
COCc1cc(OC(=O)N(C)C)nc2c1c(C)nn2C	0	-16	x
COc1ccc(CCNCc2cc(Cl)cc(Cl)c2OC)cc1OC	-3	15	0
CC12CC[C@H]3C(CCC4(O)CC(O)CCC34O)C1(O)CCC2C1=CC(=O)OC1 (some centres undefined)	-2	6	-1
Cc1nn(Cc2cccc(C(=O)Nc3ccc4oc(=O)cc(C(F)(F)F)c4c3)c2)c(C)c1Cl	2	37	0
CC1(C)CC(=O)C2=C(C1)OC(N)=C(C(=O)OC(C)(C)C)C21C(=O)Nc2ccccc21 (centres undefined)	1	15	x
C=C(C)[C@H]1O[C@H]2CC[C@@]3(C)[C@@](O)(CC[C@H]4[C@@H]5OC(C)(C)[C@H]6C[C@@H]7C(=C)Cc8c(Cl)cc9[nH]c(c5c9c8[C@@]76O)[C@@]43C)[C@]23O[C@@H]3[C@H]1O	x	116*	-1
CC[C@@H](C)C(=O)O[C@H]1[C@H](O)[C@H]2[C@@H](CN3C[C@@H](C)CC[C@H]3[C@@]2(C)O)C2C[C@]34O[C@@]5(O)[C@@H](OC(=O)[C@](C)(O)CC)CC[C@@]3(C)[C@@H]5[C@@H](OC(C)=O)[C@@H](OC(C)=O)[C@H]4[C@@]21O (some centres undefined)	2	15	1
CC(=O)OC1CCC2(C)C(CC[C@@H]3[C@@H]2CCC2(C)C(C4=CC(=O)OC4)CCC32O)C1 (some centres undefined)	-16	109*	-9
COCc1cc(OC(=O)N(C)C)nc2c1c(-c1cccs1)nn2C	-3	18	x
C[C@H]1CC[C@@H]2[C@@H](C)[C@H]3[C@H](C[C@H]4[C@@H]5CC=C6CC(O[C@@H]7O[C@H](CO)[C@@H](O)[C@H](O[C@@H]8O[C@H](CO)[C@@H](O)[C@H](O)[C@H]8O)[C@@H]7O[C@@H]7O[C@@H](C)[C@H](O)[C@@H](O)[C@H]7O)CC[C@]6(C)[C@H]5CC[C@]34C)N2C1 (some centres undefined)	-5	110*	1
COCc1cc(OC(=O)N(C)C)nc(-c2ccncc2)n1	-1	22	x
CCC1C2CC[N+]3([O-])CCC4(C(=C2C(=O)OC)Nc2c(OC)cccc24)C13 (centres undefined)	2	18	1
CCN1C[C@]2(COC)CC[C@H](O)[C@]34C1[C@H](C[C@H]23)[C@@]1(O)C[C@H](OC)[C@H]2C[C@@H]4[C@@H]1[C@H]2OC(C)=O	x	7	-29
Oc1cccc2cccnc12	x	111*	-7
CO[C@H]1[C@@H](O)[C@@H](C)O[C@@H](OC2CCC3(C)C(CC[C@@H]4[C@@H]3CCC3(C)C(C5=CC(=O)OC5)C(O)CC43O)C2)[C@@H]1O (some centres undefined)	-16	121*	0
CN1C[C@H](CNC(=O)OCc2ccccc2)C[C@@H]2c3cccc4c3c(cn4C)C[C@H]21	x	104*	-3
CN(C)Cc1c[nH]c2ccccc12	x	16	1
CCCCCc1cc(OC)c(CC=C(C)C)c(O)c1C(=O)O	x	x	-13
SMILES	PD-1 reversal	NOMO-1 viab	STK33 kin inh
CCC(O)CC1CCCC(CC(O)c2ccccc2)N1C (centres undefined)	1	51	0
CC(=O)c1cccc(NC(=O)CSC2c3ccccc3-c3ccccc32)c1	-1	38	-1
Cc1ccc(NC(=O)c2cc(C)n(C(C)(C)C)n2)cc1	-1	6	0
CN1CCc2nc3sc(C(=O)C(C)(C)C)c(N)c3cc2C1	-1	122*	x
CC(=O)OCC(=O)[C@H]1CC[C@H]2[C@@H]3CC[C@H]4C[C@H](O)CC[C@]4(C)[C@H]3C(=O)C[C@]12C	x	23	-6
CN1Cc2c(ccc3c2OCO3)[C@@H]2[C@H]1c1cc3c(cc1C[C@@H]2O)OCO3	0	138*	-1
C[C@H]1O[C@@H](O[C@H]2[C@@H](O)C[C@H](O[C@H]3[C@@H](O)C[C@H](O[C@H]4CC[C@]5(C)C6CC[C@]7(C)[C@@H](C8=CC(=O)OC8)CC[C@]7(O)C6CC[C@@H]5C4)O[C@@H]3C)O[C@@H]2C)C[C@H](O)[C@@H]1O (some centres undefined)	x	111*	0
C[C@@H]1CN([C@H](C)CO)C(=O)CCCn2cc(nn2)CO[C@@H]1CN(C)C(=O)Oc1ccc2ccccc2c1	x	x	-2
CC(C)N(C(=O)CCl)c1ccccc1	x	111*	4
OCC1OC(n2cnc3cc(Cl)c(Cl)cc32)[C@@H](O)[C@H]1O (some centres undefined)	2	40	9
CCCCC/C=C\C/C=C\C/C=C\C/C=C\CCCC(N)=O	x	8	-7
CCNC(=S)N1CCN(CC(=O)Nc2ccc(Cl)cc2C(=O)c2ccccc2)CC1	-5	4	0
CN1CCC2=C[C@H](O)[C@H]3OC(=O)c4cc5c(cc4[C@H]3[C@@H]21)OCO5	x	26	-2
C=CC/C=C\C/C=C\CCCCCCCc1cc(O)cc(O)c1	1	109*	-6
CC[C@H]1CN2CC[C@H]1C[C@@H]2[C@@H](O)c1ccnc2ccc(OC)cc12	1	23	-2
C[C@H]1CC[C@@H]2[C@@H](C)[C@H]3[C@H](C[C@H]4[C@@H]5CC=C6C[C@@H](O[C@@H]7O[C@H](CO)[C@H](O)[C@H](O[C@@H]8O[C@H](CO)[C@@H](O)[C@H](O)[C@H]8O)[C@H]7O[C@@H]7O[C@@H](C)[C@H](O)[C@@H](O)[C@H]7O)CC[C@]6(C)[C@H]5CC[C@]34C)N2C1	0	32	1
c1ccc(CSc2nnc(-c3ccccc3)o2)cc1	0	39	x
